In PubChem BioAssay (NCATS):
A number with no mark means an inactive call. Calls of active or inactive are those of the source. How the calls were made is not given here.
Potency means the concentration at half of the fitted maximal effect.

Experiment: Immunotoxin (HA22) sensitization/mitigation study. Vehicle arm (PBS) (AID 1159510)
Details: cancer cells viability with PBS vehicle (HA22 study); series mostly up to 46.1 µM; viability (% of control): at the top concentration
In the case of `C[C@]12CC[C@H](O)CC1=CC[C@@H]1[C@H]2CC[C@]2(C)C(c3cccnc3)=CC[C@H]12`, the Potency is reported as 1.87 µM (active). With `Clc1ccc2ncc(-c3cccc(NC4CNC4)n3)n2c1` the Potency was 20.9 µM (active). With `C[C@@H]1CN(CC(=O)Nc2ccc3c(c2)Cc2cccc(-c4cc(=O)cc(N5CCOCC5)o4)c2S3)C[C@H](C)O1` the Potency was 16.6 µM (active). In the case of `CC(=O)c1c(C)c2cnc(Nc3ccc(N4CCNCC4)cn3)nc2n(C2CCCC2)c1=O`, the Potency is reported as 16.6 µM (active). In the case of `CN(C)CCCNC(=O)c1ccc(-c2cc(O)c3ncccc3c2)cc1`, the Potency is reported as 16.6 µM (active). For `CN(C)Cc1ccc(-c2nc3cccc4c3n2CCNC4=O)cc1`, the Potency was 23.5 µM (active). With `NC(CO)(CO)CCc1ccc(Sc2cccc(OCc3ccccc3)c2)cc1Cl` the Potency was 23.5 µM (active). In the case of `O=C(Nc1ccccc1-c1cn2c(CN3CCNCC3)csc2n1)c1cnc2ccccc2n1`, the Potency is reported as 26.4 µM (active). With `N#CC[C@H](C1CCCC1)n1cc(-c2ncnc3[nH]ccc23)cn1` the Potency was 23.5 µM (active). For `CCC(=C(c1ccccc1)c1ccc(OCCN(C)C)cc1)c1ccccc1`, the Potency was 23.5 µM (active). For `CC(C)(C)c1cc(NC(=O)Nc2ccc(-c3cn4c(n3)sc3cc(OCCN5CCOCC5)ccc34)cc2)no1`, the Potency was 0.59 µM (active). For `O=C(c1cc(Cc2n[nH]c(=O)c3ccccc23)ccc1F)N1CCN(C(=O)C2CC2)CC1`, the Potency was 14.8 µM (active). With `COc1cc2nccc(Oc3ccc(NC(=O)C4(C(=O)Nc5ccc(F)cc5)CC4)cc3)c2cc1OC` the Potency was 20.9 µM (active). With `CCc1cncnc1N1CCN(Cc2nc3ccc(C(F)(F)F)cc3[nH]2)CC1` the Potency was 7.43 µM (active). For `CNCc1ccc(-c2[nH]c3cc(F)cc4c3c2CCNC4=O)cc1`, the Potency was 20.9 µM (active). For `Cc1ccccc1C(C(=O)NC1CCCC1)N(C(=O)Cn1cnc2ccccc21)c1cccc(F)c1` (stereo not given), the Potency was 23.5 µM (active). With `CC[C@H](Nc1ncnc2nc[nH]c12)c1nc2cccc(F)c2c(=O)n1-c1ccccc1` the Potency was 20.9 µM (active). In the case of `O=C(Nc1cccc(Cl)c1)Nc1ncc(CCNc2ncnc3ccsc23)s1`, the Potency is reported as 29.6 µM (active). In the case of `CN(C)c1ccc(Nc2nc(N)n(C(=O)c3c(F)cccc3F)n2)cc1`, the Potency is reported as 20.9 µM (active). With `CNC1CCN(C(Cc2cccc(-c3ccncc3)c2)C(=O)c2sc3c(F)ccc(F)c3c2Cl)CC1` (stereo not given) the Potency was 20.9 µM (active). For `COc1cc(C)c(Sc2cnc(NC(=O)c3ccc(CNC(C)C(C)(C)C)cc3)s2)cc1C(=O)N1CCN(C(C)=O)CC1` (stereo not given), the Potency was 14.8 µM (active). With `Cn1c2cc(S(C)=O)sc2c2cnn(Cc3cccc(N)c3)c(=O)c21` (stereo not given) the “viability (% of control)” value was 118%. For `Cc1cccc(-c2[nH]c(C(C)(C)C)nc2-c2ccc3nccnc3c2)n1`, the “viability (% of control)” value was 101%. In the case of `COc1ccccc1[C@H](c1cccc2ccccc12)[C@@](C)(C#N)C(=O)N1CCC(c2cccc(C(F)(F)F)c2)CC1`, the “viability (% of control)” value is reported as 93.8%. In the case of `CNC(=O)c1ccc(N2C(=S)N(c3ccc(C#N)c(C(F)(F)F)c3)C(=O)C2(C)C)cc1F`, the “viability (% of control)” value is reported as 87.8%.
